Bioassay records as filed in PubChem.
KCNQ2 inh = inhibitors of rat KCNQ2 potassium channel; O88943; CHO-K1 KCNQ2, FluxOR thallium flux, 20 min; hits give low values; B-score at 10 µM; actives 1.1% (n = 310,000);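 active means fluorescence ratio B-score at most minus 3 library SDs, with starting brightness B-score within 2 library SDs, cut at about -5.5 in these data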
KCNQ2 pot = enhances the rat KCNQ2 potassium channel; O88943; CHO-K1 KCNQ2, FluxOR thallium flux fluorescence; hits give high values; B-score at 10 µM; actives 0.54% (n = 310,000);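 active means fluorescence ratio B-score at least 3 SD of library B-scores, with initial fluorescence B-score within 3 of them, cut at about 5.3 in these data; same plate scores as AID 2156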;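 further: B-score of peak minus minimum over baseline fluorescence ratio after K+ and Tl+ stimulus; positive B-score means potentiation of KCNQ2 with more thallium influx and brighter signal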
Numbers stand for hits; . = inactive; / = not tested or not shown. Compounds with a hit are over-represented: about 1.6% of the library has one in this group of screens.

SMILES	KCNQ2 inh	KCNQ2 pot
Cc1ccc(N(C(=O)c2ccccc2Cl)C2=NC(C)CS2)c(C)c1 (stereo not given)	-6	.
COc1cccc(NC(=S)N(Cc2ccccn2)Cc2ccccc2Cl)c1	.	/
COC(=O)CCCC(=O)N1CCCC(C(=O)c2ccc(OC)cc2C)C1 (stereo not given)	.	.
COc1ccccc1OCCCCCc1c(C)n[nH]c1C	.	/
COc1ccc(NC(=O)C2CC(=O)N(CCc3ccc(Cl)cc3)C2)cc1 (stereo not given)	.	.
O=C1CC(c2ccc(Br)cc2)NC(c2ccc(Br)cc2)C1c1ccccc1 (stereo not given)	-5.7	.
Cc1ccc([C@@H]2[C@@H]3C(=O)N(c4ccccc4)C(=O)[C@@H]3[C@]3(C)C(=O)N(Cc4ccc(-c5ccccc5)cc4)CC(=O)N23)o1	.	/
COc1ccc(C2CC(c3ccccc3)n3nc(NC(=O)c4cccs4)nc3N2)cc1 (stereo not given)	-5.6	.
Clc1ccc(OCc2cn3ccccc3n2)c2ncccc12	-6.6	.
COc1ccc(-n2cnnc2SCC(=O)Nc2ccccc2F)cc1	.	.
O=C1c2ccccc2C(=O)C12OC(c1ccccc1)C1(C(=O)c3ccccc3C1=O)C2c1cccc([N+](=O)[O-])c1 (stereo not given)	.	/
O=C(C1=C[C@@H](C2CCCCC2)C[C@@H](OCc2ccc(CO)cc2)O1)N1CCN(Cc2ccccc2)CC1	-6.5	.
FC(F)(F)c1cc(C(F)(F)F)c2ccc(N3CCN(c4ccc(Cl)cc4)CC3)nc2n1	.	.
O=C(O)c1cc(-c2ccc3c(c2)OCO3)nc2ccccc12	.	.
COC(C)c1oc2c(C)c3oc(=O)cc(C)c3cc2c1C (stereo not given)	.	/
CN(C)S(=O)(=O)c1cccc(COC(=O)CN2C(=O)NC3(CCCC3)C2=O)c1	.	/
COc1ccc(NC(=O)CN(C)C(=O)c2ccccc2CCc2ccccc2)cc1	.	/
COCCSc1ccccc1C(=O)N1CCN(Cc2ccccc2)CC1	.	/
COC(=O)c1cccc(NC(=O)c2cc(OC)c(OC)c(OC)c2Br)c1	.	/
CN(C)CC#Cc1cncc(C(=O)NNC(=O)Nc2ccc(Cl)cc2)c1	.	/
Cc1ccc(C(=O)CCS(=O)(=O)c2ccc(F)cc2)cc1	-6.29	.
O=C(Nc1cc(Sc2nc3ccccc3s2)cc([N+](=O)[O-])c1)c1ccccc1	.	/
CCOCCCNC(=O)c1cc2c(s1)-c1ccccc1SC2	.	.
N#Cc1c(NCCCO)nc(-c2ccco2)c2c1CCCC2	.	.
CCOC(=O)C1=C(N)Oc2ccc3ccccc3c2C1c1ccc(O)cc1 (stereo not given)	-6.5	.
SMILES	KCNQ2 inh	KCNQ2 pot
CC(C)n1c(SCC(=O)NC2CC2)nnc1C1CC1	.	/
CC(=O)Nc1ccc(NC(=O)c2ccc3c(c2)CCN3S(C)(=O)=O)cc1	.	/
OC(CNCc1ccccn1)c1ccccc1 (stereo not given)	.	.
Cc1occc1C(=O)N1CCN(C(c2ccccc2)c2ccccc2)CC1	-6.4	.
Cc1[nH]n(-c2ccccc2)c(=O)c1Sc1ccc(Cl)cc1	.	.
CCC(C)n1c(=S)[nH]c2c(sc3ccc([N+](=O)[O-])cc32)c1=O (stereo not given)	.	25
C/C(=N\NC(=O)COc1ccccc1-c1ccccc1)c1cccnc1	-6.4	.
COc1ccccc1OC[C@H](O)CO	.	.
CCOc1ccc(-c2nc(CSCC(=O)NC3CC3)c(C)o2)cc1	.	.
COc1ccc(CC(NC(C)=O)C(=O)NC2CCN(S(=O)(=O)c3ccc(NC(C)=O)cc3)CC2)c(OC)c1 (stereo not given)	.	/
COc1cccc(C(c2nnnn2CCc2ccccc2)N2CCN(c3ccccc3)CC2)c1OC (stereo not given)	-6.69	.
Cc1sc2ncnc(N/N=C/c3ccccc3O)c2c1C	.	/
O=C1/C(=C2\C(=O)N(Cc3ccc(F)cc3)c3ccccc32)SC(=S)N1CCS(=O)(=O)O	.	/
COc1ccc(C2CC3(CC(C)(C)NC(SC)=N3)Oc3cc(O)cc(C)c32)cc1 (stereo not given)	.	.
CC(=O)Nc1cccc(C(=O)OCC(=O)NNC(=O)c2cccs2)c1	.	/
COc1ccc(-n2cccc2/C=C/[N+](=O)[O-])cc1	-6.5	.
CC(C)(C)NC(=O)CSc1nnc(-c2ccncc2)n1Cc1ccccc1	.	.
COC(=O)c1ccccc1S(=O)(=O)NNC(=O)c1ccccc1-n1cccc1	.	.
CCOC(=O)CNC(=S)N(Cc1ccco1)Cc1ccccc1Cl	-6.49	.
CC(C)OP(=O)(OC(C)C)C(NC(=O)c1ccc(Br)cc1)c1ccccc1 (stereo not given)	-8	.
CCCCCCCCC(=O)O	.	.
Cc1cc(C(C)(C)C)oc1C(=O)N(CC(=O)NC1CCCC1)c1c(C)cccc1C	-7	.
C=CCSc1nnc(NC(=O)c2nc(SCC)ncc2Cl)s1	.	.
CCNCCC(=O)N1c2ccccc2Sc2ccc(C(F)(F)F)cc21	.	.
COc1ccc(OC(=O)COc2ccc(Cl)cc2)cc1	.	.
SMILES	KCNQ2 inh	KCNQ2 pot
CC1(CCc2ccccc2)NC(=S)N(c2ccc(Cl)cc2)N1 (stereo not given)	.	/
COc1ccc(OCCOCCOc2ccc(C)cc2[N+](=O)[O-])cc1	.	/
CN1CCN(C2=C(Cl)C(=O)C(c3cnc(N4CCCCC4)s3)=C(Cl)C2=O)CC1	-8.98	.
O=C(CSc1nnc(Cc2cccs2)n1Cc1ccco1)Nc1ccc(Br)cc1	-6.7	.
COc1cc(F)c(S(=O)(=O)N2CCOc3ccccc32)cc1OC	.	.
COc1ccccc1CNC(=O)CCNC(=O)C1CCN(S(=O)(=O)c2ccccc2)CC1	.	.
CCc1cc(SC#N)cc(CC)c1NC(=O)CCl	.	5.3
CC(c1ccco1)N(C(=O)COc1ccc(Cl)cc1Cl)c1ccccn1 (stereo not given)	-11	.
Cc1ccc(C(=O)N/N=c2\sc3ccccc3n2C)cc1	.	12
CC(C)C[C@H](NC(=O)N1CCn2c1nc1ccccc12)C(=O)N[C@@H](Cc1ccccc1)C(=O)O	.	.
CC(C)(C)n1nc2c(c1NC(=O)Cc1cccs1)CSC2	.	9.52
CSc1ccccc1NC(=O)Nc1cccc(Cl)c1C	.	.
Cc1cc(O)ccc1N1C(=O)c2cccc3cc([N+](=O)[O-])cc(c23)C1=O	.	/
O=C(NCCCN1CCOCC1)c1ccccc1N1C(=O)[C@@H]2Cc3c([nH]c4ccccc34)C(c3cccc(Cl)c3)N2C1=O (stereo not given in full)	-5.63	.
COc1ccccc1NC(=O)c1ccc(COc2ccccc2OC)o1	.	/
Cc1ccc(CNC(=O)c2sc3nc4c(c(C(F)(F)F)c3c2N)CCC4)cc1	.	/
Cc1cnc(C(=O)OC(C)C(=O)NC2CCCc3ccccc32)cn1 (stereo not given)	.	/
CSCCC(NC(=O)c1cccc(C)c1)C(=O)OCN1C(=O)c2ccccc2C1=O (stereo not given)	.	.
O=c1c2ccccc2[nH]c(=S)n1CCc1ccccc1	.	7.18
O=C(NC1CCCC1)c1cc2nc(-c3ccccc3)cc(-c3ccccc3)n2n1	.	/
COc1cc2c(cc1NC(=O)CSc1nc3ccc(C)cc3[nH]1)oc1ccccc12	.	/
CCOc1ccccc1NC(=O)C1CCN(C(=O)C2CC(=O)N(c3ccc(C)cc3)C2)CC1 (stereo not given)	.	/
Oc1c(CN2CCN(c3ccccc3)CC2)cc(Br)c2cccnc12	.	.
COc1cc2c(cc1Cl)/C(=C\CCN(C)C)c1ccccc1S2	.	/
Cc1onc(-c2ccc(Cl)cc2)c1-c1ccnc(SCC(=O)Nc2ccc(C(C)C)cc2)n1	-5.6	.
